Common to all, as to experiment: DAPPL (digital affinity profiling via proximity ligation, sequencing); 10 mM Tris-HCl pH 7.5, 50 mM NaCl, 1 mM DTT, 4% glycerol, room temperature, 30 min; GST-TFs on glutathione beads, 16-mer random dsDNA library, 0.1% formaldehyde crosslink after washing; high values mean tight binding
Conditions in all cases: protein: recombinant; tags: N-terminal GST; dsDNA, one strand shown

Assay [1] has as its target T1, FLI1 (Homo sapiens, UniProt Q01543 1-452).
T1 sequence: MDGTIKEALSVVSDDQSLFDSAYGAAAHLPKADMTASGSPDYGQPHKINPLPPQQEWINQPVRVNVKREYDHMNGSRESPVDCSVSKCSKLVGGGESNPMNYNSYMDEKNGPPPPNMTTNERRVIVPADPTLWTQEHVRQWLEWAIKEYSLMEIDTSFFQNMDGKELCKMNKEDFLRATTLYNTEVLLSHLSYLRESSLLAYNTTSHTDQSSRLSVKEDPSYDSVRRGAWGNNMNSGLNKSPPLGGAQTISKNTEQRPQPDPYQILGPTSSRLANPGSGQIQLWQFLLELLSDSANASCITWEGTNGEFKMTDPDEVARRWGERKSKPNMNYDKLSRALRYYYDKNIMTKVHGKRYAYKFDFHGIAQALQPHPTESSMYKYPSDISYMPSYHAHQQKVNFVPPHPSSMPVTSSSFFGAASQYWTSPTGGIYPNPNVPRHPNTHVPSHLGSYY
Summed up:
(§1)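 Beads coated with glutathione captured GST-fused human transcription factors that had been expressed in yeast, and the factors were then given DNA barcodes and pooled with a tag-only sample. The pools were incubated with 200 nmole of a random double-stranded 16-mer DNA library in Tris/NaCl/DTT/glycerol buffer for 30 min at room temperature, washed, crosslinked with 0.1% formaldehyde and proximity-ligated with BsaI/T4 ligase at 37 °C for 1 h. PCR amplification and Illumina NextSeq500 sequencing came last. Binding signal is each hexamer's read frequency for a factor divided by its frequency for the tag-only sample.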

The target in assay [2] is T2, ELK1 (Homo sapiens, UniProt P19419 1-428).
T2 sequence: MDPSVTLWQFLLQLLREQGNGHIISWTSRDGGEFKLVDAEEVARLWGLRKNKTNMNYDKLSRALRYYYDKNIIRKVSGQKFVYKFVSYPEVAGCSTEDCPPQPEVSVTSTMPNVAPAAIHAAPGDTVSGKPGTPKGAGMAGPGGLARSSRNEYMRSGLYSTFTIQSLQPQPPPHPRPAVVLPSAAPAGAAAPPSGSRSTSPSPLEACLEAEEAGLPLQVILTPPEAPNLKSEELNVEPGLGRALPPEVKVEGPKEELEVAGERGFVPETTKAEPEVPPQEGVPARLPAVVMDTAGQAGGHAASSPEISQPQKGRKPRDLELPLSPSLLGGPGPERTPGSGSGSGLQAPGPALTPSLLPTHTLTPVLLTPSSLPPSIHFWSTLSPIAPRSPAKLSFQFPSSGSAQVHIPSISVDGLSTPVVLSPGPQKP
In a few lines:
as §1

The target in assay [3] is T3, GABPA (Homo sapiens, UniProt Q06546 1-454).
T3 sequence: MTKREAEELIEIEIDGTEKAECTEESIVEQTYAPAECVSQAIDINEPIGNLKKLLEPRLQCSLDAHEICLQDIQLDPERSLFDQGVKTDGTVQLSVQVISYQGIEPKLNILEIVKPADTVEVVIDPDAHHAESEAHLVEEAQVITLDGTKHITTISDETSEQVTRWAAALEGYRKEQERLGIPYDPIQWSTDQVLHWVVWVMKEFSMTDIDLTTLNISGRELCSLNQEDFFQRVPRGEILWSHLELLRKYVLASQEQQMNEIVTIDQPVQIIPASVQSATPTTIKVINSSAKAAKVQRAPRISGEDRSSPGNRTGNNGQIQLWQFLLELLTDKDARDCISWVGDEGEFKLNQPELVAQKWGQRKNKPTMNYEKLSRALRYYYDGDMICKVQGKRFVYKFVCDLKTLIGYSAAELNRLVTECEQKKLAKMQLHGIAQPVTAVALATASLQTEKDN
In a few lines: as §1

The target in assay [4] is ELF1 (Homo sapiens, UniProt P32519 1-619). Summed up: as §1
Sequence of ELF1 (P32519 whole entry): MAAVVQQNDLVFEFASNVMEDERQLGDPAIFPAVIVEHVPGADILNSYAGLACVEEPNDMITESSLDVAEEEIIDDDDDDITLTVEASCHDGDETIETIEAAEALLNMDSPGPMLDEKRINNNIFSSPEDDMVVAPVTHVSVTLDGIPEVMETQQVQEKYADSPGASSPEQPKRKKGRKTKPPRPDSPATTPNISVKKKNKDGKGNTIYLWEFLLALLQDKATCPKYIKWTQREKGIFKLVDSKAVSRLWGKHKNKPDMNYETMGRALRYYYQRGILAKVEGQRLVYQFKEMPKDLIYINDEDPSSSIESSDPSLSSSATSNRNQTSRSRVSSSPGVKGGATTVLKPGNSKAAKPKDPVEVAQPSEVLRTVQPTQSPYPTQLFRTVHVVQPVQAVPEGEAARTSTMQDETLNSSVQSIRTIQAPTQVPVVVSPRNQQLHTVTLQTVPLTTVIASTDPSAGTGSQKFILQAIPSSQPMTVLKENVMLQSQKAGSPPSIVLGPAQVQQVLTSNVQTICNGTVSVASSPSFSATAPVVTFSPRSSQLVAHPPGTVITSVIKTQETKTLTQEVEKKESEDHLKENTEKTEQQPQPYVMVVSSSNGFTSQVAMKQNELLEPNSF
The target of assay [5] is T4, EHF (Homo sapiens, UniProt Q9NZC4 1-300).
T4 sequence: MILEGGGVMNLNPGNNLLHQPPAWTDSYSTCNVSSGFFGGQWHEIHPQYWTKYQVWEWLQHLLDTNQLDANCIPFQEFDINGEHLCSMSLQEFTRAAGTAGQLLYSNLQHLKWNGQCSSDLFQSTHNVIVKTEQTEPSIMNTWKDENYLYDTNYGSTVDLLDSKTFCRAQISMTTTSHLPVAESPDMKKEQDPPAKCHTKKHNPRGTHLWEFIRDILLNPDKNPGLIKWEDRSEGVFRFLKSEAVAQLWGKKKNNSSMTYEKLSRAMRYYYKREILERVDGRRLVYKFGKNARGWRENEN
In a few lines: as §1

Assay [6] concerns the target SPI1 (Homo sapiens, UniProt P17947 1-270). Summed up: as §1
Assay [7] has as its target T5, ELK3 (Homo sapiens, UniProt P41970 1-407).
T5 sequence: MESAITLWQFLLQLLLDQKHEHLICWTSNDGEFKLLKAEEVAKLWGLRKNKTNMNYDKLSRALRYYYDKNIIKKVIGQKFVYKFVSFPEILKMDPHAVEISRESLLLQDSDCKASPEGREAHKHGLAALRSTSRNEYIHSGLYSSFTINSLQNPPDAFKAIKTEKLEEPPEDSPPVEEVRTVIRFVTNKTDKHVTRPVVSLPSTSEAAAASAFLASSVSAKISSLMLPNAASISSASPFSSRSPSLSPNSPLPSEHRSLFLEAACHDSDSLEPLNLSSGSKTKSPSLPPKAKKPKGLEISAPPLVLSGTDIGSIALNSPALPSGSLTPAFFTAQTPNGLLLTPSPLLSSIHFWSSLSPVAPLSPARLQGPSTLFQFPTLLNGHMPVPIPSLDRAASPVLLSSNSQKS
Summed up:
as §1

Assay [8] has as its target T6, FEV (Homo sapiens, UniProt Q99581 1-238).
T6 sequence: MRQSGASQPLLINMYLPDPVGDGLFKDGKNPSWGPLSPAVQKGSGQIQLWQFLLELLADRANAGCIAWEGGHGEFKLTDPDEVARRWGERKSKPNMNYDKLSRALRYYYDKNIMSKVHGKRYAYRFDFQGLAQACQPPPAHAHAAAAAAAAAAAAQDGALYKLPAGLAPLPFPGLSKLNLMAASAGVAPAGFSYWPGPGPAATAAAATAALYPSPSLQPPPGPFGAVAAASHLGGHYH
Summed up: as §1

The target of assay [9] is ETV5 (Homo sapiens, UniProt P41161 1-510). Summed up:
as §1

Assay [10] concerns the target T7, SPIC (Homo sapiens, UniProt Q8N5J4 1-248).
T7 sequence: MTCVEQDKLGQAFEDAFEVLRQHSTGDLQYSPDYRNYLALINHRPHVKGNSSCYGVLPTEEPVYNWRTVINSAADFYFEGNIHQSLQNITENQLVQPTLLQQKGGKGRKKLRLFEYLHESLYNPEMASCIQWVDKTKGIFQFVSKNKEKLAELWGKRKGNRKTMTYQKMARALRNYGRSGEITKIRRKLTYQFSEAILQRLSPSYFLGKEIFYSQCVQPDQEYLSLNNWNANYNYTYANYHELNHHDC
In a few lines: as §1

In assay [11] the target is ELF4 (Homo sapiens, UniProt Q99607 1-663). Summed up:
as §1

Assay [12] addresses ETV1 (Homo sapiens, UniProt P50549 1-477). In a few lines: as §1
The target in assay [13] is T8, ERF (Homo sapiens, UniProt P50548 1-548).
T8 sequence: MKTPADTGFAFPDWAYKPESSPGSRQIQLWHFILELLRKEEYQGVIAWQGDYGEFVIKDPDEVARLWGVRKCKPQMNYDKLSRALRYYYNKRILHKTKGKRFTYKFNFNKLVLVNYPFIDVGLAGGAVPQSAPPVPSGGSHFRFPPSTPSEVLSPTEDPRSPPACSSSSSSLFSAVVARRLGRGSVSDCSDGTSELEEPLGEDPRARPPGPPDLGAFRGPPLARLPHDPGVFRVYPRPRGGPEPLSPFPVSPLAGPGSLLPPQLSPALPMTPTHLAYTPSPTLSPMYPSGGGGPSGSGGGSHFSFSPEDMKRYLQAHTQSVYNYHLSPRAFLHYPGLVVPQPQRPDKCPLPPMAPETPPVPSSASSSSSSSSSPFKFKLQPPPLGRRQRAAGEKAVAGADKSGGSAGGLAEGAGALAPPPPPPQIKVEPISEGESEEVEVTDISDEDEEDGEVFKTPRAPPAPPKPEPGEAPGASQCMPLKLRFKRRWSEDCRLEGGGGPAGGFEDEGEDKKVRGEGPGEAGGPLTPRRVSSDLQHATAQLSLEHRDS
Summed up:
as §1

In assay [14] the target is T9, ETV3L (Homo sapiens, UniProt Q6ZN32 1-361).
T9 sequence: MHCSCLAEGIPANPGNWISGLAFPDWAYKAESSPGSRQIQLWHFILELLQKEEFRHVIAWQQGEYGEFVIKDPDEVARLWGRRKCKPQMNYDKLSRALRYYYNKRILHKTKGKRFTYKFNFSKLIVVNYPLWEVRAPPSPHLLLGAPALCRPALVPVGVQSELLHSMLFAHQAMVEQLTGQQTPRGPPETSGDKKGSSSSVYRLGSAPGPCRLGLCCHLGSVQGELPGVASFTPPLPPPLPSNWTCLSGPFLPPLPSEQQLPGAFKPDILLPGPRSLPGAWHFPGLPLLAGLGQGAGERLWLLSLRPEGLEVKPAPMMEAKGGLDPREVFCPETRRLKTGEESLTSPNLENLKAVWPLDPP
In a few lines:
as §1

The target of assay [15] is T10, ETS2 (Homo sapiens, UniProt P15036 1-469).
T10 sequence: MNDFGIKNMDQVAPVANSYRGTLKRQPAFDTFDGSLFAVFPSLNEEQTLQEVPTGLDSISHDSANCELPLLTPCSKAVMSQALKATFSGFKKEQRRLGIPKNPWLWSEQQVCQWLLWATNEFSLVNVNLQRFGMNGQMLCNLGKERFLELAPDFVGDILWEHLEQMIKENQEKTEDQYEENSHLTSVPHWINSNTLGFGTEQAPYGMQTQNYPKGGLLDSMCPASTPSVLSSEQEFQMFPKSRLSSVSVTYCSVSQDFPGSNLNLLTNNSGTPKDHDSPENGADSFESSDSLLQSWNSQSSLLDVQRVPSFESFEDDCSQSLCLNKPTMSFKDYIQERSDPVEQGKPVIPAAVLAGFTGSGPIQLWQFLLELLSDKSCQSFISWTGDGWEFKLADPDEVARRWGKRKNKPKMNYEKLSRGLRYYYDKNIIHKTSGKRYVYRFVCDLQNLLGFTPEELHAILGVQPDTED
Summed up: as §1

The target in assay [16] is T11, ETV3 (Homo sapiens, UniProt P41162-2 1-143).
T11 sequence: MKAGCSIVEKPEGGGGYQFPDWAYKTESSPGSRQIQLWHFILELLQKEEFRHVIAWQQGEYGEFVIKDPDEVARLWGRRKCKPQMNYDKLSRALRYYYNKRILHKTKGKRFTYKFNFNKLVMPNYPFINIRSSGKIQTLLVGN
In a few lines:
as §1

For assay [17], the target named is ETV6 (Homo sapiens, UniProt P41212 1-452). In a few lines:
as §1

Sequence of ETV6 (P41212 whole entry): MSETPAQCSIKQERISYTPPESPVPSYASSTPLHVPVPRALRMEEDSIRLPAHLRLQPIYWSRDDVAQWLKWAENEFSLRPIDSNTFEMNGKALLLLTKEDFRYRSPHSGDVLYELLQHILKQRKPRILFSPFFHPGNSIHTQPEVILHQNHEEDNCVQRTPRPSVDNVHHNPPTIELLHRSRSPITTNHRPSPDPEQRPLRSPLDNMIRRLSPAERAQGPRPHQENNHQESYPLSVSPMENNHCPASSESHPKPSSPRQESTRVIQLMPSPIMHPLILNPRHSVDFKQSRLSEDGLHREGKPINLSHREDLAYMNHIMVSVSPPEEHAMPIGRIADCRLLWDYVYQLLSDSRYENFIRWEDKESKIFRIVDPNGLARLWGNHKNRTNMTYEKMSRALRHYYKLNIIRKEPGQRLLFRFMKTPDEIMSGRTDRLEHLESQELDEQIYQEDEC
Sequence of ETV5 (P41161 whole entry): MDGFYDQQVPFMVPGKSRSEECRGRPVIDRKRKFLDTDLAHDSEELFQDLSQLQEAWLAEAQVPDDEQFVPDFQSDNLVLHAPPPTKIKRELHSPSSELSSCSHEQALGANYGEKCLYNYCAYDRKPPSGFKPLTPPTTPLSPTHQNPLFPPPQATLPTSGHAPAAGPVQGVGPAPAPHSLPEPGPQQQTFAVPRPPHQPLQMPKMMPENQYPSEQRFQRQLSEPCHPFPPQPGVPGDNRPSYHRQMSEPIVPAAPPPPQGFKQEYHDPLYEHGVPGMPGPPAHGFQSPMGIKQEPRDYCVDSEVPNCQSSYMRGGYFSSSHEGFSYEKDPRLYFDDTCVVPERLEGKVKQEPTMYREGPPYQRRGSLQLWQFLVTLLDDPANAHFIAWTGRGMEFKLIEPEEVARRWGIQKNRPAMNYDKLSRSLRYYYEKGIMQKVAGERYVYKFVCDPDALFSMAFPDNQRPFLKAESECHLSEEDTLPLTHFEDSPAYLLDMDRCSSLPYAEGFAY
Sequence of ETV1 (P50549 whole entry): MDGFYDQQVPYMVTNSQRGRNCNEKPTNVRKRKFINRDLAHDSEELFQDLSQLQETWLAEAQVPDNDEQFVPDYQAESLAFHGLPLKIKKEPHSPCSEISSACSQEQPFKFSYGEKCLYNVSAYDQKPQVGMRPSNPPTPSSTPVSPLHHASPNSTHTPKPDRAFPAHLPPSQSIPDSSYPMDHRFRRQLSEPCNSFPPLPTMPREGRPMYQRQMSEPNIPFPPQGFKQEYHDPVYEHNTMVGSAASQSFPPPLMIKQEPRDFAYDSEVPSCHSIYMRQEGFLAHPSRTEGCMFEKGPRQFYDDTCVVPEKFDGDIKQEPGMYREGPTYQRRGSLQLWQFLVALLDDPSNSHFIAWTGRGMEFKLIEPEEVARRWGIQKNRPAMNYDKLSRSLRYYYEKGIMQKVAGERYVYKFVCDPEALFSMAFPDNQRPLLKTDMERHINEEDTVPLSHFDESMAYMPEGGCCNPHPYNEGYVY
Sequence of ELF4 (Q99607 whole entry): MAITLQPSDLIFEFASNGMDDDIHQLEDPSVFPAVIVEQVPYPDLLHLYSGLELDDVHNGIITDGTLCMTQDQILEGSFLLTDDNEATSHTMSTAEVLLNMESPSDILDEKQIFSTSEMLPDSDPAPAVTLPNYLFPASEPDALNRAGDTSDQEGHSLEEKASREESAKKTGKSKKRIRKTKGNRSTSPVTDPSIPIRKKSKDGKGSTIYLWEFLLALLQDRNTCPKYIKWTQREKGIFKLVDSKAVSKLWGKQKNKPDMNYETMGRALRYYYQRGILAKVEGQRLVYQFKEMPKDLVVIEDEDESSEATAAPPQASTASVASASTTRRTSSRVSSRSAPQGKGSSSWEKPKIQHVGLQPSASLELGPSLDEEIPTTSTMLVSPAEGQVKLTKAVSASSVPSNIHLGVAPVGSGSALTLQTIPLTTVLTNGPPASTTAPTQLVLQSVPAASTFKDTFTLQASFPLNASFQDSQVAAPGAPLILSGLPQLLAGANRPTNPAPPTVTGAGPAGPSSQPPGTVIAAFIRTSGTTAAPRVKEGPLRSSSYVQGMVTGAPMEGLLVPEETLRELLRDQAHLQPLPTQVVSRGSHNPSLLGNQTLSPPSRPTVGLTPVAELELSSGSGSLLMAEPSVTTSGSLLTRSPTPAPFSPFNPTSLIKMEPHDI

Consider TGCGGC, for which the binding signal in [1] was 1.06 fold enrichment (6-mer frequency, TF over GST control); in assay [2], 1.04 fold enrichment (6-mer frequency, TF over GST control); in [3], 1.09 fold enrichment (6-mer frequency, TF over GST control); in assay [4], 1.05 fold enrichment (6-mer frequency, TF over GST control); in assay [5], 1.07 fold enrichment (6-mer frequency, TF over GST control); in assay [6], 1.11 fold enrichment (6-mer frequency, TF over GST control). The binding signal is 1.01 fold enrichment (6-mer frequency, TF over GST control) in [7]; 1.02 fold enrichment (6-mer frequency, TF over GST control) in [8]; 1.06 fold enrichment (6-mer frequency, TF over GST control) in [9]; 1.19 fold enrichment (6-mer frequency, TF over GST control) in assay [10]; 1.13 fold enrichment (6-mer frequency, TF over GST control) in assay [11]; 1.08 fold enrichment (6-mer frequency, TF over GST control) in assay [12]. Besides, the binding signal was 1.14 fold enrichment (6-mer frequency, TF over GST control) in [13]; 1.03 fold enrichment (6-mer frequency, TF over GST control) in assay [14]; 1.05 fold enrichment (6-mer frequency, TF over GST control) in assay [15]; 1.03 fold enrichment (6-mer frequency, TF over GST control) in assay [16]; 1 fold enrichment (6-mer frequency, TF over GST control) in [17].
